Many of the other results were omitted from the sample, so hits are more common in it than they were.
CD40 NFkB inh – CD40 pathway inhibition in BL2 cells. BL2 NF-kB luciferase reporter, CD40L-induced, 4 h. inhibition, % at 10 µM. actives 0.94% (n = 83,000). AID 1053188;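 active = mean inhibition of at least 50% with a set share of replicates also reaching that level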;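 also: 0% = neutral control wells and 100% = IKK inhibitor VII at 50 µM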
Starred values were filed as active, the others as inactive; + = active, no number; ! = not active in a repeat; [ ] = another dose, or the depositor's remark.

SMILES	CD40 NFkB inh
c1cnc2c(c1)ccc1cccnc12	-5
O=C(Nc1ccc2c(c1)OCCO2)c1ccccn1	78*
c1ccc2c(-c3nc4ccccc4[nH]3)cccc2c1	-2
C[C@@H]1CN([C@@H](C)CO)C(=O)Cc2cc(NS(=O)(=O)c3ccc(F)cc3)ccc2O[C@H]1CN(C)Cc1ccc(C(F)(F)F)cc1	72*
N#C[C@@H]1[C@H](c2ccc(C#Cc3cccc(F)c3)cc2)[C@H](CO)N1C(=O)C1CCOCC1	-6[25 µM]
COc1ccccc1NC(c1cccnc1)c1ccc2cccnc2c1O (stereo unspecified)	49*
COc1ccc(-c2cc(C(=O)N3CC(C)CC(C)C3)c3ccccc3n2)cc1 (stereo unspecified)	-13
COc1ccc(/C=N/NC(=O)CCn2cnc3ccccc32)cc1	-7
COc1ccc2c3c([nH]c2c1)[C@H](CO)N(Cc1ccc(Cl)cc1)CC31CCN(Cc2nccs2)CC1	19[25 µM]
CCOC(=O)c1cn2nc(N3CCCC3)ccc2n1	-2
CCCCC[C@H](O)/C=C/[C@@H]1[C@@H](C/C=C\CCCC(=O)O)[C@H]2CO[C@@H]1C2	15
CNC[C@@H]1Oc2ccc(NC(=O)NC(C)C)cc2C(=O)N(C)C[C@@H]1C	3
C[C@H](CO)N1C[C@H](C)[C@H](CN(C)C(=O)Nc2ccccc2)Oc2ncc(-c3cccnc3)cc2C1=O	-6[25 µM]
C[C@@H]1CN([C@@H](C)CO)C(=O)CCCn2cc(nn2)CO[C@@H]1CN(C)Cc1ccc(C(=O)Nc2ccccc2N)cc1	-12[25 µM]
C[C@@H]1CN([C@@H](C)CO)C(=O)c2cccc(NS(=O)(=O)c3ccc(Cl)cc3)c2O[C@@H]1CN(C)Cc1ccc(C(=O)Nc2ccccc2N)cc1	+[25 µM]
COc1ccc2c3c(n(C)c2c1)[C@@H](CO)N(CC1CC1)CC31CCN(S(=O)(=O)c2cccs2)CC1	5[25 µM]
COC(=O)C(CC(C)C)NC(=O)C(N)Cc1ccccc1 (stereo unspecified)	12
C=C1C(=O)OC2CC1C(O)CC(C)=CCCC(C)=CC(O)CC2C (stereo unspecified)	87*
N#C[C@@H]1[C@@H](c2ccc(C3=CCCC3)cc2)[C@@H](CO)N1c1nc(-c2ccccc2)cs1	-16[25 µM]
C[C@@H]1CN([C@H](C)CO)C(=O)c2cc(NC(=O)CCN3CCOCC3)ccc2O[C@H]1CN(C)S(=O)(=O)c1cccs1	1[25 µM]
COc1ccc2c3c([nH]c2c1)[C@H](CO)N(C(=O)CC1CC1)CC31CCN(Cc2ccncc2)CC1	-1[25 µM]
O=S(=O)(NCCc1nc2ccccc2[nH]1)c1ccccc1	9
CN(C)CC(=O)N1C[C@@H]2N[C@H](C1)C2c1ccc(-c2ccncc2)cc1 (stereo partly specified)	-2[25 µM]
CCOC(=O)c1nc(C)[nH]c1C(=O)OCC	-2
CC12CN3CC(C)(CN(C1)C3c1ccc3ccccc3c1O)C2=O (stereo unspecified)	7
SMILES	CD40 NFkB inh
Cc1ccccc1-c1ccc(C2[C@@H]3CN(C(=O)Nc4cccc(F)c4)C[C@H]2N3)cc1 (stereo partly specified)	62*[25 µM]
O=C1C[C@H](c2ccccc2)C(=O)N[C@@H](c2ccccc2)C/C=C\C[C@@H](c2ccccc2)N1	60*[25 µM]
C[C@@H]1CN([C@H](C)CO)C(=O)c2cc(NS(=O)(=O)c3ccc(F)cc3)ccc2O[C@H]1CN(C)Cc1ccc(C(F)(F)F)cc1	20
COc1ccc2c3c([nH]c2c1)[C@H](CO)N(Cc1ccc(F)cc1)CC31CN(Cc2ccccn2)C1	8
COc1ccccc1C(=O)Nc1nc(-c2ccc3c(c2)OCCO3)cs1	50*
CC(=O)c1cccc(NC(=O)N2CCCc3ccccc32)c1	-23
Cc1nc(NCc2ccco2)c2c(C)c(C)sc2n1	49*
CCCN(C)C[C@H]1OCc2ccccc2-c2ccccc2C(=O)N([C@@H](C)CO)C[C@H]1C	-5[25 µM]
CO[C@H](CN(C)S(=O)(=O)c1ccc(Cl)cc1)[C@H](C)CN(Cc1ccccc1Cl)[C@@H](C)CO	14
C[C@H]1CCCCO[C@H](CN(C)S(=O)(=O)c2ccc(F)cc2)[C@@H](C)CN([C@@H](C)CO)C(=O)c2cc(NS(=O)(=O)c3ccccc3)ccc2O1	10
COCC(=O)N1[C@@H](CO)[C@H](c2ccccc2)[C@@H]1CN(C)C(=O)c1cccnc1	4
Cc1nonc1C(=O)N/N=C/c1ccc([N+](=O)[O-])o1	-6
CCCC(NS(=O)(=O)c1ccc(C)cc1)C(=O)O (stereo unspecified)	15
O=C(c1ccncc1)N1C[C@@H]2N[C@H](C1)C2c1ccc(/C=C/c2ccccc2)cc1 (stereo partly specified)	26[25 µM]
N#C[C@H]1[C@H](c2ccc(C#Cc3ccccc3F)cc2)[C@@H](CO)N1C(=O)C1CCC1	62*
CN1C(=O)c2cc(NS(=O)(=O)c3cccc(F)c3)ccc2OC[C@H]2O[C@@H](CC(=O)N3CCc4ccccc4C3)CC[C@@H]21	34[25 µM]
CCc1nc(N2[C@H](C#N)[C@@H](c3ccccc3-c3ccccc3C)[C@H]2CO)sc1C	0[25 µM]
COc1cccc(S(=O)(=O)N(C)C[C@H]2OCc3ccccc3-c3c(n(C)c4ccccc34)C(=O)N([C@H](C)CO)C[C@@H]2C)c1	57*[25 µM]
Cc1c(CCOC(=O)C23CC4CC(CC(C)(C4)C2)C3)sc[n+]1CC(=O)c1ccccc1	42
O=C(Nc1ccccc1)N1C[C@@H]2[C@H](c3ccccc31)[C@H](CO)N2C(=O)c1ccccc1F	-23
COc1ccc(C(=O)N2C[C@@H]3[C@H](c4ccccc42)[C@H](CO)N3C(=O)Cc2ccccn2)cc1	10[25 µM]
CS(=O)(=O)N1CCCCN2[C@H](CO)[C@@H](c3ccc(Br)cc3)[C@H]2C1	-5[25 µM]
COc1cccc(NC(=O)N2CC(=O)N3[C@H](CO)[C@@H](c4ccc(C#CCC5CCCC5)cc4)[C@@H]3C2)c1	23[25 µM]
O=C(NC1CCCCC1)[C@H]1[C@H](CO)[C@H]2Cn3c(cccc3=O)[C@H]2N1C(=O)CC1CC1	5[25 µM]
CCn1c(CNC(=O)C(C)(C)C)nc2ccccc21	4
SMILES	CD40 NFkB inh
COc1ccc(NC(=O)N(C)C[C@H]2OCCCC[C@@H](C)Oc3ccc(NC(=O)Nc4ccccc4)cc3C(=O)N([C@@H](C)CO)C[C@H]2C)cc1	-7
CCCNC(=O)N1CC2(C1)CN(C(=O)c1ccccc1)[C@@H](CO)c1[nH]c3cc(OC)ccc3c12	14[25 µM]
COc1ccc2c3c(n(C)c2c1)[C@H](CO)N(C(=O)Nc1ccc(F)cc1)CC31CCN(C(=O)c2ccc3c(c2)OCO3)CC1	65*[25 µM]
CC1(C(=O)Nc2ccccc2Br)CCN1C(=O)Cc1ccc(Cl)cc1Cl (stereo unspecified)	1
O=C1NCCOCc2cn(nn2)CC[C@@H]1Cc1ccc(F)cc1	4[25 µM]
COc1ccc2c3c(n(C)c2c1)[C@H](CO)N(C(=O)Nc1ccc(F)cc1)CC31CCN(S(=O)(=O)c2cccc(C)c2)CC1	44[25 µM]
C=C(CN(C)C)C(=O)c1cc(C)ccc1C	91*
CC(C)NC(=O)N1[C@H](CO)[C@H](c2ccc(C#CC3CCCCC3)cc2)[C@@H]1C#N	12
CC(C)NC(=O)N1[C@@H]2c3ccc(-c4ccccc4F)c(=O)n3C[C@@H]2[C@@H](CO)[C@@H]1C(=O)NC1CCC1	-6[25 µM]
CCCNC(=O)[C@@H]1[C@@H](CO)[C@@H]2Cn3c(cccc3=O)[C@H]1N2Cc1cccc(Cl)c1	1[25 µM]
CO[C@@H]1CC[C@H]2CCOc3ccc(C#N)cc3C(=O)N(C)C[C@H](c3ccccc3)CC(=O)N(C)C[C@H]1O2	0[25 µM]

Assay outcomes (PubChem)
